Source: PubChem BioAssay
Shown is part of a subset that was picked to be rich in hits.
Pf Dd2 inh – blocks in vitro growth of P. falciparum Dd2; P. falciparum Dd2 growth, SYBR Green, 72 h; 120,000 compounds, 4.3% hits; Potency, µM (doses to about 28.9 µM), for the others: at the highest dose activity, negative = inhibition, actives largely listed as inhibitors; active means well fitted inhibition curve with a large enough effect;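 further: plate controls were DMSO vehicle for no effect and reference drug for full effect; nearly all actives have a fitted effect of over 65% in size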
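Readout: SYBR Green fluorescence, 485 nm excitation, 535 nm emission, after ~16 h lysis at 37C. Before that, Dd2-infected red cells (2.5% hematocrit) grew 72 h with compound, 29 uM top final concentration.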
An asterisk follows results filed as active; i = inactive; [ ] = remark or other dose. Potency means the concentration at half of the fitted maximal effect.

SMILES	Pf Dd2 inh
COc1ccc(Cl)cc1NC(=O)C1CCN(c2nnc(C)c3c(C)n(-c4ccccc4)nc23)CC1	i
COc1ccccc1CNC(=O)c1ccc2c(c1)CCN2S(=O)(=O)c1ccccc1	-16%
O=C(NC[C@H]1O[C@H](Cc2cc(COc3ccccc3)on2)CC[C@@H]1O)Nc1ccc(F)cc1	-20%
O=C(Nc1ccccc1)N1CCC(Oc2ncccc2C(=O)N2CCCCC2)C1 (stereo not given)	-2%
Cc1noc(-c2cn(C3CCN(C(=O)c4cc(Cl)ccc4F)CC3)nn2)n1	i
Cc1ccc(S(=O)(=O)Nc2ccc(C)n(CC(=O)N3CCOCC3)c2=O)cc1	6%
Cc1cccc(NC(=O)N2CCC(CCNC(=O)c3cnccn3)CC2)c1	-13%
CCOc1ccc(CN(CCc2ccc3c(c2)OCO3)Cc2cccc(OC)c2)cc1	-1%
CN1CCN(C(=O)c2cnc(-c3ccccn3)nc2)[C@H]2CS(=O)(=O)C[C@H]21	7%
COc1ccccc1C(=O)Nc1cccc(-c2nnc3n2CCCC3)c1	4.5µM*
CC(C)C(=O)NC1CCN(C(=O)N2CC3CC(C2)[C@H]2CCCC(=O)N2C3)CC1 (stereo not given in full)	14%
c1cncc(-c2nc(CCNc3ncncn3)cs2)c1	0%
Cc1ccc(OC2(C(=O)N3CCCC3c3nccs3)CCNCC2)cc1 (stereo not given)	i
N#Cc1ccc(C(=O)N2Cc3[nH]cnc3C[C@H]2c2nc(-c3ccc4c(c3)OCO4)no2)cc1	10µM*
COc1ccc(CNC(=O)c2cc(C3CC3)nc3c2c(C)nn3-c2cccc(Cl)c2C)cc1	6%
CCn1ccc(C(=O)N2CCC3(CC2)c2[nH]c4ccccc4c2CCN3C)n1	i
CN(CC1CCOC1)C(=O)Nc1cccc(C(F)(F)F)c1 (stereo not given)	i[5.79 µM]
CCS(=O)(=O)N1C[C@@H](COC)[C@H](C(=O)NC)C1	29%
NCc1ccccc1-c1cc(F)cc(F)c1	13µM*
Cc1cc(C(=O)N2CCN(c3ccc(F)cc3)CC2)c2c(C)nn(-c3cccc(Cl)c3C)c2n1	25%
CCOc1ccccc1CN1CCC[C@H]1C(=O)N1CCCCCCNC(=O)CC1	6.3µM*
CCCCNC(=O)C1CCN(Cc2nc(-c3ccc(OC)c(OC)c3)oc2C)CC1	-4%
COc1ccc(Cl)cc1C(=O)N1CCC(Oc2ccc3c(cnn3CCC(=O)O)c2)CC1	0%
OCc1ccc(CN[C@H]2[C@H](O)[C@@H](N3CCC(Cc4ccccc4)CC3)[C@@H]3OC[C@H]2O3)o1	i
O=C(c1ccncc1)N1CC2CCC(C1)N2Cc1cccc(-c2ccc(F)cc2F)c1	-9%
SMILES	Pf Dd2 inh
O=C(c1ccco1)N1CCCC(CCc2cccc(F)c2)C1 (stereo not given)	-10%
O=C(Nc1ccc(Br)cc1F)N1CC=C(c2c[nH]c3ccccc23)CC1	1%
CN(CC1CCOCC1)C(=O)c1ccc(Cl)s1	-18%
N[C@H]1CCN2C(=O)c3cc(-c4ccc5c(c4)OCO5)ccc3NC(=O)[C@H]12	0%[44.1 µM]
O=C(c1cccs1)N1CCC2(CC1)N=C(c1ccc(Cl)cc1)NO2	-23%
Cc1ccccc1-c1nc2cc3c(cc2cc1CN1CCC[C@H]1CO)OCO3	-14%
Cc1ccc2onc(CC(=O)Nc3cccc(C(F)(F)F)c3)c2c1	11µM*
COc1cc(C(=O)NC(c2ccc(Cl)cc2)c2cc(Cl)c3cccnc3c2O)cc(OC)c1OC (stereo not given)	2.8µM*
Cc1ccc(CN2C(=O)c3ccccc3Sc3ccc(C(=O)OCc4ccco4)cc32)cc1	-16%
COc1ccc(C(=O)Nc2cc(C(C)C)c(O)c(S(=O)(=O)c3ccc(OC)cc3)c2C)cc1	i
COc1ccc(CNC(=O)c2cc(-c3ccc(Br)s3)nc3ccccc23)c(OC)c1	28%[5.79 µM]
CCc1cccc2c(C(CC(=O)N3CCCCC3)c3cccc(C)c3)c[nH]c12 (stereo not given)	i
O=S(=O)(c1ccc(F)cc1)N1CCC(Oc2ccc(-c3noc(C4CC4)n3)cc2)C1 (stereo not given)	-12%[5.79 µM]
CSc1ccc(CNC(=O)c2noc(-c3ccc(F)cc3)n2)cc1	24%
CC1CCN(S(=O)(=O)c2ccc3c(c2)oc(=O)n3CC(=O)NCc2ccc(F)cc2)CC1	5.6µM*
CCNc1ncc(C(=O)N[C@H](c2cccs2)C2CC(O)C2)cn1 (stereo not given in full)	-25%
Cc1ccc(CN2CCN(C3CCN(Cc4ccccn4)CC3)CC2CCO)o1 (stereo not given)	-7%
CCc1ccc(-n2c(-c3ccccc3)c(C)n3c4c(=O)n(C)c(=O)n(C)c4nc23)cc1	9%
Cc1noc(-c2ccc(C(C)(C)C)cc2)c1C(=O)NCc1cc(F)cc(F)c1	10µM*
COc1ccc(CNc2cc3c(cn2)CN(Cc2ccccc2)CCN3)cc1OC	-15%[44.1 µM]
O=C(O)CCC(=O)N1C[C@@H]2C[C@H]1C(=O)N(Cc1ccc(OC(F)(F)F)cc1)c1ccccc1O2	-17%
CNC(=O)CCC[C@@H]1[C@H]2CCCN3CCC[C@@H](CN1C(=O)NCc1ccc(C)cc1)[C@@H]23	-18%
COc1ccc(-c2cc(-c3ccc(F)cc3OC)cn3cncc23)cc1	6.3µM*
Cc1noc(C)c1C(=O)N1Cc2ccccc2CC2(CCN(C)C2)C1 (stereo not given)	10µM*
Cc1cccc(C(=O)N2CC3CC(C2)[C@H]2CCCC(=O)N2C3)c1 (stereo not given in full)	0%
SMILES	Pf Dd2 inh
C[C@H]1CCCN1C(=O)c1nnc(COc2ccc(Cl)cc2)n1-c1ccccc1	-12%[44.1 µM]
Cc1ccccc1C(=O)N1CCC2(CC1)CCN(CCc1ccccc1)c1ccccc1O2	i
COc1cc(C2c3c(oc4ccc(C)cc4c3=O)C(=O)N2Cc2ccccc2)ccc1O (stereo not given)	-23%
O=C(c1ccccc1Cl)N1CCC2(CC1)CCN(Cc1cccs1)c1ccccc1O2	10µM*
CC(C)CN1C(=O)c2ccccc2C(C(=O)Nc2ccc(C(N)=O)cc2)C12CCCCC2 (stereo not given)	13µM*
COCc1cccc(C(=O)NC2CC(c3nnc(CN(C)C)n3C)C2)n1 (stereo not given)	-7%
O=C(CSc1nc2ccccc2nc1Cc1ccccc1)N1CCN(c2ccccc2)CC1	44%
Fc1ccccc1-c1noc(NCc2ccccc2)n1	-4%
Fc1ccccc1-c1noc(-c2nc(-c3ccccc3F)no2)n1	-1%
COCCn1c(C)cc(C(=O)N2C[C@@H](CO)[C@H](c3ccccn3)C2)c1C	12%
COc1ccc(NC(=O)N2CCC3(CC2)SCC(=O)N3c2ccc(Cl)cc2)cc1	i
CC(=O)NCCCC(=O)N1CCC2(CC1)CN(C(=O)NC(C)C)Cc1ccccc1O2	10%
COc1cccc(N2C(=O)NC(=NC3CCCCC3)C23CCCN([S+](=O)([O-])c2cccc(C(F)(F)F)c2)C3)c1 (stereo not given)	13µM*
O=C(N[C@@H]1CN(c2ccncn2)C[C@H]1CO)c1ccc(Cl)cc1	17%
COc1ccccc1-c1onc(C)c1C(=O)NCc1ccccc1Cl	-6%
CC(=O)N1CCN(C(=O)c2cccc(-c3ccco3)c2)CC(O)C1 (stereo not given)	-8%
COc1cccc(NC(=O)c2sc3nc(C)c(C(=O)Nc4ccc(C)cc4C)c(-c4ccc(Br)cc4)c3c2N)c1	8.9µM*
CN(C)c1ccc(C(=O)NC[C@H]2O[C@@H](CO)[C@@H](O)[C@H]2N2CCN(c3ccccc3)CC2)cc1	i
CC(C)C(=O)NC1CCN(c2cn[nH]c(=O)c2)CC1	-10%
